Sampled rows, rich in hits. Any-hit rate of the full collection: about 1.4%.
B2AR arrestin ag = ADRB2 beta-arrestin recruitment; P07550; HTLA Tango cells, beta-arrestin recruitment, luciferase luminescence, 18 h; Potency, µM (titrated, usually from 46.1 µM), actives largely listed as activators; 44,000 tested, under 10 active
Target sequence (P07550 whole entry, looked up): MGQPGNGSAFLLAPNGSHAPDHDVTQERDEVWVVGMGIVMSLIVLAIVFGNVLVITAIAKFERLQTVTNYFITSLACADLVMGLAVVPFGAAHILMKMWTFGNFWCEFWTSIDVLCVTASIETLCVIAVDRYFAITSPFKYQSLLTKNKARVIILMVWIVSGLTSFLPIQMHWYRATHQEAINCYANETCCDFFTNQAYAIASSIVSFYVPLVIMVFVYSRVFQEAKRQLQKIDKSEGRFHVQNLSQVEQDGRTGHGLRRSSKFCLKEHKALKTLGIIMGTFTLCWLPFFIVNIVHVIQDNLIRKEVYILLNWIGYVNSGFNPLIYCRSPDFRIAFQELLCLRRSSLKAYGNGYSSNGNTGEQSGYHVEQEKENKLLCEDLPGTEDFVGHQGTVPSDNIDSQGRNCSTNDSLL
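Tango cells (recombinant beta2-AR, beta-arrestin, tTA-driven luciferase), 1500/well in DMEM 1% FBS, treated 18 h at 37 °C with compounds up to 46 µM; luciferin mix added, luminescence read after 15 min; %activity curves fitted and curve-classed.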
TSG101-PTAP inh = inhibitors of HIV-1 PTAP binding to human TSG101, validation | Fluorescence polarization, FITC-PTAP peptide/Tsg101, 20 min | Potency, µM (titrated, usually from 115 µM), usual class: inhibitors | 44,000 tested, under 10 active
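Read-out is FITC fluorescence polarization. Compounds were added to Tsg101 binding domain (10 uM final), then FITC-PTAP peptide (50 nM final), 20 min at r.t. Total S+P intensity flags fluorescent compounds.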
GALC G270D act = enhancers of human galactocerebrosidase G270D mutant activity in cells; P54803; 145M-Twi-hGALC-G270D cells (Twitcher mouse brain line with human GALC G270D), HMU-beta-Gal fluorescence, 48 h; Potency, µM (doses to about 57.5 µM), hits mostly activators; 0.1% of 45,000 active; further: nearly all actives have a fitted effect of over 65% in size
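Mutant human GALC (G270D), stably expressed in a Twitcher mouse brain cell line lacking endogenous GALC, is measured in live-treated cells via 6-hexadecanoylamino-4-methylumbelliferyl-β-galactoside hydrolysis (0.1 mM final, pH 5.2) with fluorescent detection.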
HTT-AS promoter = activates huntingtin-antisense promoter activity; HEK293 HTT-AS promoter firefly luciferase reporter, 24 h; response scale: percent change from vehicle, -100% = no light; Potency, µM (titrated, usually from 57.5 µM), most hits filed as activators; 0.24% of 48,000 active; further: nearly all actives have a fitted effect of over 55% in size
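Quantitative HTS used concentration series of up to 57.5 uM final on HEK293 luciferase reporter cells, 24 h at 37 degrees C. Readout was Dual-Glo firefly luminescence.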
HTT promoter inh = inhibits huntingtin promoter activity | Potency, µM (top dose mostly 57.5 µM), most hits filed as inhibitors | 0.93% of 48,000 active | HEK293 HTT promoter firefly luciferase reporter, 24 h | AID 1508623; further: nearly all actives have a fitted effect of over 50% in size
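HEK293 cells carrying firefly luciferase reporters were seeded at 2,500 per well in Opti-MEM and cultured for 24 h. They were then treated with compounds at up to 57.5 uM final for 24 h at 37 degrees C before Dual-Glo luminescence readout.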
GALK inhibitor = inhibits human galactokinase; Potency, µM (titrated, usually from 57.5 µM), hits mostly inhibitors; AID 1347072; 44,000 tested, under 10 active; recombinant GALK, Kinase-Glo ATP luminescence, 1 h; P51570
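5 nM GALK with 35 µM ATP and 100 µM galactose in HEPES pH 8.0, MgCl2, NaCl, DTT, BSA; 1 h RT reaction, remaining ATP detected by Kinase-Glo Plus luminescence after 10 min; qHTS concentration series.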
Each line names hits and unclear results; the compound was inactive in the other large screens. The call rests on the fitted dose curve; in most records, active means well fitted curve in the direction sought with a large enough effect; inconclusive means small, poorly fitted or top-dose-only effect, or another doubt; inactive means no such curve, though single readings can be large; an effect the other way counts as inactive or inconclusive.

CCc1ccc(C(=O)c2cn(CC(=O)Nc3ccc(OC)c(OC)c3)c3ccc(C)cc3c2=O)cc1	none
Cc1ccc(NC(=O)Cn2cc3c(n2)CCCC3)c(Cl)c1	none
COc1cccc(NC(=O)C(=O)NCC(c2ccc3c(c2)OCO3)N2CCOCC2)c1 (stereo unspecified)	HTT-AS promoter 4.5µM
c1ccc(N2CCN(c3ncnc4c3nc3n4CCCCC3)CC2)cc1	HTT promoter inh inconclusive
COc1ccc(Nc2cc(C)nc(-n3nc(C)cc3C)n2)cc1Cl	HTT promoter inh 13µM
COc1cc2cc(CNc3ccccc3)c(=O)n(CC(=O)Nc3cc(C)cc(C)c3)c2cc1OC	GALC G270D act 40µM
Cc1ccc(-c2c(C)n3c4c(=O)n(C)c(=O)n(C)c4nc3n2CCO)cc1	HTT promoter inh 2µM
Cc1cc(Br)cc(C)c1NC(=O)c1cnc2ccccn2c1=O	HTT-AS promoter 28µM
COc1ccc(C)cc1NC(=O)Cn1c(=O)cc(C)c2c(C)nn(C)c21	HTT promoter inh 2µM
CCOC(=O)c1c(C)[nH]c(C)c1S(=O)(=O)N1CCC(C(=O)N2CCN(c3ccccc3F)CC2)CC1	none
O=C(Nc1ccc(SC(F)F)cc1)c1cc(-c2ccc3c(c2)OCCO3)on1	HTT promoter inh 10µM
Cc1nc2cc(-c3ccccc3)nn2c(C)c1CCC(=O)NCCc1ccccc1	HTT promoter inh 7.1µM
O=C(CSCc1ccc(F)cc1)N1CCN(c2ccccc2F)CC1	none
CCC(C)NC(=O)C1CCN(C(=O)c2cc3sccc3n2Cc2ccc(Cl)cc2)CC1 (stereo unspecified)	HTT promoter inh 8.9µM
Cc1ccc(C(=O)NCC(c2ccc3c(c2)OCO3)N2CCN(c3ccc(F)cc3)CC2)cc1 (stereo unspecified)	HTT promoter inh 22µM
CN(C)c1ccc(Nc2ncnc3sc4c(c23)CCCC4)cc1	HTT promoter inh 11µM
CCCCCNC(=O)c1cc2c(=O)n3ccccc3nc2n1C	HTT-AS promoter 2µM
O=C(CCNS(=O)(=O)c1ccc2c(c1)CCN2C(=O)C1CC1)N1CCN(c2cccc(C(F)(F)F)c2)CC1	HTT promoter inh 28µM
Cn1c(C(=O)NCCc2ccccc2)cc2c(=O)n3ccccc3nc21	HTT-AS promoter inconclusive
CCN(C(=O)Cn1c(=O)oc2cc(S(=O)(=O)N3CCCCCC3)ccc21)c1cccc(C)c1	none
Cc1ccc2nc(-c3ccc(C)c(NC(=O)CSc4ccc(Cl)cc4)c3)oc2c1	HTT-AS promoter 6.3µM
CCn1c(=O)c2sccc2n2c(CCCC(=O)N3CCN(c4cccc(Cl)c4)CC3)nnc12	none
COCCCNC(=O)C1CCC(Cn2c(=O)c3sccc3n(Cc3ccc(F)cc3)c2=O)CC1 (stereo unspecified)	none
CN(C)c1ccc(CNC(=O)C2CCCN(S(=O)(=O)c3ccc4c(c3)oc(=O)n4C)C2)cc1 (stereo unspecified)	none
Cc1cccc(NC(=O)Cn2c(=O)oc3cc(S(=O)(=O)N4CCCCCC4)ccc32)c1	HTT promoter inh 10µM
COc1ccc(-c2noc(N3CCC(C(=O)Nc4cccc(C)c4C)CC3)n2)cc1	HTT promoter inh 2.8µM
Cc1ccc2oc(-c3ccc(C)c(NC(=O)C(C)(C)Oc4ccc(Cl)cc4)c3)nc2c1	HTT-AS promoter 10µM
CCOC(=O)c1cc(S(=O)(=O)N(C)c2ccccc2)[nH]n1	none
Cc1cc(=O)[nH]c2nnc(SCC(=O)Nc3cc(C(F)(F)F)ccc3Cl)n12	none
Cc1cccn2c(=O)c3cc(C(=O)NCc4ccccc4)c(=N)n(CCOCCO)c3nc12	GALC G270D act 10µM
Cc1oc(-c2ccccc2F)nc1CN1CCC(C(=O)NCCc2ccccc2)CC1	none
Cc1cc(C)c(/C=C/c2onc(C)c2S(=O)(=O)N2CCC(C(=O)NCc3ccccc3Cl)CC2)c(C)c1	none
Clc1ccc(N2CCN(c3ncnc4c3nc3n4CCCC3)CC2)cc1	HTT promoter inh 1.4µM
CCCCc1nn2c(=O)cc(COC(=O)c3cccc(NC(=O)CCc4ccccc4)c3)nc2s1	HTT-AS promoter 0.25µM
Cc1ccc(NC(=O)c2cc3c(Cl)nc4ccc(C)cc4c3s2)c(Cl)c1	none
Cc1ccc(-c2nc(CS(=O)CC(=O)N3CCN(c4ccccc4)CC3)c(C)o2)cc1 (stereo unspecified)	none
COc1ccc(CCNC(=O)c2cc3c(=O)n4ccccc4nc3n2C)cc1	none
COc1ccc(Br)cc1CNC(=O)c1ccc(-n2c(C)cc3c2CCC(C)C3)cc1 (stereo unspecified)	B2AR arrestin ag inconclusive
Cc1ccc(C(=O)Nc2cccc3cccnc23)cc1Cl	HTT-AS promoter 8.9µM
CCOc1ccc(-c2nc(CSCC(=O)NCc3ccc(C)cc3)c(C)o2)cc1	HTT promoter inh 7.1µM
CCCOc1cccc(C(=O)Nc2cccc3cccnc23)c1	none
CCCN(c1ccccc1CC)S(=O)(=O)c1ccc2c(c1)CC(C)N2C(=O)C1CC1 (stereo unspecified)	HTT promoter inh 22µM
Cc1ccccc1-c1nnc(C2CCN(S(=O)(=O)c3ccc(Cl)cc3)CC2)o1	HTT promoter inh 16µM
Cc1noc2ncnc(N3CCN(c4ccccc4F)CC3)c12	HTT promoter inh inconclusive
Cc1ccc(-n2nc(C(=O)N3CCN(c4ccccc4)CC3)c(=O)n(C)c2=O)cc1	none
CCOc1ccc(-c2cc(CCCC(=O)NCCc3ccc(SC)cc3)no2)cc1	HTT promoter inh 0.79µM
O=C(NCCn1cc(SCc2cccc(F)c2)c2ccccc21)c1cccc(C(F)(F)F)c1	HTT promoter inh inconclusive
CCS(=O)(=O)c1ncc(Cl)c(C(=O)NCc2ccc(OC)cc2)n1	B2AR arrestin ag inconclusive, HTT promoter inh inconclusive
CCCc1nn2c(=O)cc(COC(=O)c3cccc(NC(=O)CCc4ccccc4)c3)nc2s1	none
CCCn1c(=N)c(C(=O)NC2CCCC2)cc2c(=O)n3cccc(C)c3nc21	none
Cc1nc2cccnc2n1-c1cccc(C(=O)N2CCN(c3ccc(Cl)cc3)CC2)c1	HTT promoter inh 10µM
Cc1ccc(Cc2nc3ccccc3nc2SCC(=O)N2CCCCC2C)cc1 (stereo unspecified)	HTT promoter inh 28µM
COc1cccc(Cc2nc3ccccc3nc2SCC(=O)N2CCCCC2C)c1 (stereo unspecified)	HTT promoter inh inconclusive
COc1ccc(NC(=O)CSc2nccn2Cc2ccco2)c(OC)c1	HTT-AS promoter inconclusive
